# Screening results from PubChem BioAssay.
# Sampled rows, rich in hits. Any-hit rate of the full collection: about 7.2%.
# Efflux pump inh – antifungal efflux pump inhibition, Nile Red retention. S. cerevisiae Candida pump triplex. 330,000 tested, 0.44% active. inhibition, % at 10 µM;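 active = plate passing quality check with inhibition over a set limit, or well fluorescence over plate mean plus 4 SD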;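 also: Nile Red retained in pooled yeast measured as flow cytometry median fluorescence; 0% = buffer negative control and 100% = Enniatin B positive control; higher means more Nile Red kept so more efflux inhibition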
# VLA-4 inh – inhibition in a human VLA-4 binding assay. P13612. VLA-4 expressing cells, ligand binding flow cytometry. inhibition, % (about 7 µM as worked out from the volumes in the protocol). 330,000 tested, 0.2% active; in the data active = inhibition above about 50%
# Target sequence (P13612 whole entry, looked up): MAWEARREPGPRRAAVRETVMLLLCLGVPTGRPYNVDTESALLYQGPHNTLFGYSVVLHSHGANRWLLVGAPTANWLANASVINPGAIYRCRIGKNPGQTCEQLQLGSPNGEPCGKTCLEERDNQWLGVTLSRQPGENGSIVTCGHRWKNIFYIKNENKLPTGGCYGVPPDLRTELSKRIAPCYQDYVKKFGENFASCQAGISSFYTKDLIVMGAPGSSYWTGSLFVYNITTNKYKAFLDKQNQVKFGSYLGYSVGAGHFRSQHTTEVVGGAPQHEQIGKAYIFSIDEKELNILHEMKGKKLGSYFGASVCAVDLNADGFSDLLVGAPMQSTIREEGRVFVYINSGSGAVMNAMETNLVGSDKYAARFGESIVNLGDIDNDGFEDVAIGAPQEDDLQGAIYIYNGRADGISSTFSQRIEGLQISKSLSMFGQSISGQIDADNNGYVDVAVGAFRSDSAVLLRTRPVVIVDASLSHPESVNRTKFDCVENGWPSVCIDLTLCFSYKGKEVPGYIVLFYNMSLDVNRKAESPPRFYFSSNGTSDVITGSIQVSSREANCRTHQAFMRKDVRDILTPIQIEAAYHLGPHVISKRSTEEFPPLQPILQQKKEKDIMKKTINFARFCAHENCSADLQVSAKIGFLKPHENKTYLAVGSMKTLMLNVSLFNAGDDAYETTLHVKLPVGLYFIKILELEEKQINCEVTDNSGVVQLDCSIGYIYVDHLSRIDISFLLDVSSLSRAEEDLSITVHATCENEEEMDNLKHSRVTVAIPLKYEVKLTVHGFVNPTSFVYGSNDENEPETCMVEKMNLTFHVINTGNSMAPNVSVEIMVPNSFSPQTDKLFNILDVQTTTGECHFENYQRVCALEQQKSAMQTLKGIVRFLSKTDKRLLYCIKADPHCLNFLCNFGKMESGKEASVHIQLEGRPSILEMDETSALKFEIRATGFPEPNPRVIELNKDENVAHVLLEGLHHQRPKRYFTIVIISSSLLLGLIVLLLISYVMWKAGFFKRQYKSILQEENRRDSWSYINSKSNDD
# Bfl-1 A1 inh – inhibitors of the anti-apoptotic protein A1, read as caspase activation. MEF A1-2A-BIM cells, Caspase-Glo 3/7 luminescence, 3 h; percent of clofoctol response, vehicle zero. 330,000 tested, 0.066% active. AID 2462. caspase activation, % (no concentration beside the values);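 active = over half of replicate activation scores above 10%, or exactly half above 10 with the replicate mean above 10; inconclusive = replicate mean below 10 yet half the replicates above 10; inactive = over half of replicates below 10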
# ALR H2O2 inh – inhibitors of human sulfhydryl oxidase ALR; 290,000 tested, 3.8% active; purified ALR, DTT oxidation, H2O2 HRP-luminol luminescence; P55789; inhibition, % (concentration not given with the values);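 active = mean replicate inhibition above about 79%, with every replicate also reaching it, limit read from the data; inconclusive = only one of the two criteria met; inactive = mean below limit and not every replicate reaching it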
# AHR act – activates the human aryl hydrocarbon receptor. 320,000 tested, 2.5% active. AHR-responsive luciferase reporter cells, luminescence. P35869. activation, % at 5 µM. AID 2796; in the data active = activation above about 47%;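 also: 0% = vehicle wells and 100% = reference agonist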
# SUMO Mot1 rescue – blocks SUMOylation pathway, rescuing yeast Mot1-301 growth. S. cerevisiae Mot1-301 growth rescue, ATP luminescence, 38.5C; percent above DMSO median, 100 means doubled. growth rescue, % at 18.8 µM. 320,000 tested, 1% active. AID 2716;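 active = every valid replicate shows activation above 250% relative to neutral control wells; inactive = the rest, any valid replicate at or below 250%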;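 also: OY570 slx delta 5 strain wells were the positive control but not used for scaling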
# Numbers without * were called inactive; ? = inconclusive; · = no result shown.
SMILES,Efflux pump inh,VLA-4 inh,Bfl-1 A1 inh,ALR H2O2 inh,AHR act,SUMO Mot1 rescue
Cc1cc(N2CCOCC2)nc(-c2ccc([N+](=O)[O-])cc2)n1,0,-27,0,100*,20,-8
Cc1nc(NC(=O)c2ccccc2)sc1C1(C)CC(c2ccc(OC(F)(F)F)cc2)=NO1 (stereo not given),0,13,-1,·,45,-3
O=C(c1ccco1)N1CCN(Cc2cc(=O)c(OCc3c(F)cccc3Cl)co2)CC1,0,-5,1,11,-1,-18
CC(=O)Nc1ccc(C2=NN(C)C(=NCc3ccccc3)SC2)cc1,0,-7,1,99*,-2,5
Cc1nnc(NC(=O)c2csc3c2CCC(C)C3)s1 (stereo not given),0,3,-1,-28,15,56
Cc1ccc(S(=O)(=O)N2[C@@H](c3ccc4c(c3)OCO4)C(C(=O)O)=C[C@H]2C(C)(C)C)cc1,0,-16,1,·,-1,1
Cc1nc2scc(-c3ccco3)c2c(=O)n1/N=C/N(C)C,0,28,2,-20,0,7
C[C@H](CO)N1C[C@H](C)[C@@H](CN(C)S(=O)(=O)c2cccs2)Oc2c(NC(=O)NC3CCCCC3)cccc2C1=O,0,6,0,-6,3,-10
COc1ccc(NC(NC(=O)c2ccc(OC)cc2)C(Cl)(Cl)Cl)cc1 (stereo not given),0,-4,1,98*,5,·
CC(C(=O)Nc1nc(-c2ccc(F)c(F)c2)cs1)N1C(=O)C2CC=CCC2C1=O (stereo not given),0,-1,-1,0,2,2
O=C1c2[nH]nc(-c3ccccc3O)c2C(c2cccc(Cl)c2)N1Cc1ccco1 (stereo not given),0,7,0,-4,6,-1
O=C1CC(Nc2ccc(N3CCOCC3)cc2)C(=O)N1c1ccccc1F (stereo not given),0,19,-1,99*,16,-3
C(=C1/CCCC2=C1Nc1ncnn1C2c1ccccc1)/c1ccccc1 (stereo not given),0,13,2,91*,-1,3
Cc1ccc([C@H]2C(C(=O)O)=CC[C@@H](c3cccs3)N2S(=O)(=O)c2ccc(C)cc2)cc1,0,14,-1,·,3,83
Cc1ccc(-c2cc(-c3ccco3)c3c(N)c(C(=O)NN)oc3n2)cc1,0,-167,0,-7,42,-2
O=C(c1ccccc1)N1N=C(c2cccs2)CC1c1ccccc1O (stereo not given),0,9,0,3,9,-12
Cc1cc(Cl)ccc1OCC(O)CNCCc1ccc(S(N)(=O)=O)cc1 (stereo not given),0,10,0,-24,7,309*
Cc1ccc(NC(=O)COC(=O)c2ccc(-n3nc(C)cc3C)cc2)c(F)c1,0,2,-1,-9,1,13
O=C(CSc1nnnn1C1CC1)N1CCN(c2ccc(O)cc2)CC1,0,5,0,99*,0,-1
NS(=O)(=O)c1ccc(NNC(=O)c2ccccc2C(=O)O)cc1,0,13,1,36,48*,-1
CC(=O)/C(=N\Nc1ccc(C)cc1)N1CCOCC1,0,10,0,99*,5,272
O=C(Nc1sc2c(c1C(=O)O)CCCCC2)c1ccccc1,0,-9,-11,8,20,-10
CC(c1ccco1)N(C(=O)c1ccc(C(F)(F)F)cc1)c1ccccn1 (stereo not given),0,36,-5,2,-1,·
CCOC(=O)c1c(-c2ccc(C)cc2)csc1NC(=O)c1cc2ccccc2oc1=O,0,-16,-1,0,-1,-11
CCN(CC)C(=O)Cn1c(=O)n(CCCCCC(=O)Nc2ccccc2)c(=O)c2sccc21,-1,-6,1,-1,0,3
SMILES,Efflux pump inh,VLA-4 inh,Bfl-1 A1 inh,ALR H2O2 inh,AHR act,SUMO Mot1 rescue
O=C(/C=C/c1ccc(OC2CSC2)cc1)c1ccccc1,0,7,-3,83*,6,47
C[n+]1ccccc1/C=C/c1cc(Br)ccc1O,0,8,0,36,60*,192
CCOC(=O)C1NN=C(C(=O)c2ccccc2)C1c1ccccc1 (stereo not given),0,-9,0,·,-1,27
Cc1cccc(NC(=O)CSc2c3c(nc4ccccc24)CCC3)n1,0,-2,0,99*,32,-3
CC(=O)c1ccc(NC(=O)C[n+]2ccc(N(C)C)cc2)cc1,0,1,2,-16,·,-5
O=C(CC(Nc1ccccc1Cl)C(=O)O)c1ccccc1 (stereo not given),0,3,1,98*,6,·
CC(C)COc1ccc(N)cc1OCC(C)C,0,6,1,99*,10,-45
CC(=O)NNc1nc(-c2ccccc2)cs1,0,-6,0,11,11,16
O=C(NCc1nnnn1-c1ccc(Cl)cc1)c1ccc(Br)o1,0,-8,0,-5,5,-27
COC(=O)C1=C(C(=O)OC)[C@@H]2N(C)c3ccc(OC)cc3[C@@]23C[C@@H](C(=O)OC)N=C3N1,0,-2,0,77*,1,-21
CCCn1cnc2cc(NCc3cccc(OC)c3)ccc21,0,9,0,95*,10,-27
CC1CCCC(NC(=O)COC(=O)COc2cccc(F)c2)C1C (stereo not given),0,-5,0,0,-1,37
O=C(Nc1ccccc1)Nc1sccc1-c1nc2ccccc2s1,0,-18,-1,1,72*,2
Cc1ccc(S(=O)(=O)N2CCOC2CNC(=O)C(=O)NCCCN2CCOCC2)cc1 (stereo not given),0,-20,1,-7,8,-9
Brc1ccc(/C=N/Nc2ccc3ccccc3n2)cc1,0,5,-3,-1,69*,62
CCOC(=O)c1[nH]c2ccccc2c1NC(=S)Nc1cc(C)ccc1C,0,-3,4,·,60*,21
CCN(CC)P(=O)(Nc1ccc(C)cc1Br)c1ccc(N(C)C)cc1NC(=O)c1ccco1 (stereo not given),0,-5,0,-28,49*,-11
Nc1nc(C(=O)N2CCOCC2)nn1C(=O)c1ccc(Cl)cc1,0,20,-1,86*,-1,-9
COc1ccc(NC2CCCN(C(=O)C3(C)CCCCC3)C2)cc1 (stereo not given),0,-1,0,97*,6,-15
COc1ccc(N2CCN(c3nc4ccccc4n3CC(=O)c3ccccc3)CC2)cc1,0,14,0,55,3,2
COCCN1C(=O)c2cc(C(=O)Nc3ccc(OC)c(OC)c3)ccc2C1Nc1ccc(OC)c(OC)c1 (stereo not given),0,-2,0,10,-1,-4
